Test results from PubChem BioAssay AID449764 (Southern Research Specialized Biocontainment Screening …, 2010).
The campaign covered roughly 2,300 compounds. About 1,700 (74%) were called active. How the calls were made is not given here. So high a share suggests a set chosen from earlier hits. The list shows a part of the results. Measured potencies and affinities stand elsewhere.

Test: Mycobacterium tuberculosis H37Rv growth inhibition, no glycerol, confirmatory dose response (AID 449764);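 further: growth read after 7 days of incubation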
Conditions: series mostly up to 100 µM
With CCc1cc(C(=O)Nc2ccc(C)cc2Br)cs1 the outcome was “inactive”.
For CC(=O)CCSc1ncnc2sc(-c3ccccc3)cc12, the outcome was “inactive”.
With O=C(CCSc1ccc(Cl)cc1)NC12CC3CC(CC(C3)C1)C2 the outcome was “inactive”.
In the case of Nc1cc(=O)[nH]c(SCc2csc(-c3ccccc3)n2)n1, the outcome is reported as “inactive”.
In the case of CSc1ccccc1C(=O)NC1CCSc2ccccc21 (configuration not stated), the outcome is reported as “inactive”.
In the case of Cc1cccc(COc2ccccc2/C=N/Nc2ccc([N+](=O)[O-])cc2)c1, the outcome is reported as “inactive”.
With CCCn1c(O)c(N=NC(=O)c2ccco2)c2ccccc21 the outcome was “inactive”.
With CCn1nc(C)c(C(=O)Nc2cc(Oc3cc(C)cc(C)c3)cc([N+](=O)[O-])c2)c1C the outcome was “inactive”.
With Cc1c(Cl)c([N+](=O)[O-])nn1Cc1ccc(C(=O)N/N=C\c2cccc(Br)c2)o1 the outcome was “inactive”.
With CN1C(=O)CC(c2ccccc2)C1=O (configuration not stated) the outcome was “inactive”.
In the case of COc1ccc(OC)c(C(=O)NC(CC(N)=O)c2ccc(NCc3ccc(F)c(F)c3)c([N+](=O)[O-])c2)c1 (configuration not stated), the outcome is reported as “inactive”.
With Nc1ccc2oc(-c3cccs3)nc2c1 the outcome was “inactive”.
With Fc1cccc2sc(Nc3nc4cc5c(cc4s3)OCO5)nc12 the outcome was “inactive”.
In the case of CC1=CC(=O)NP(=O)(Oc2ccc3ccccc3c2)N1 (configuration not stated), the outcome is reported as “inactive”.
In the case of O=C(OCCN1C(=O)c2ccccc2C1=O)c1cc2ccccc2o1, the outcome is reported as “inactive”.
With C=CCc1cccc(CNc2cnc3ccccc3c2)c1O the outcome was “inactive”.
In the case of CNc1cccccc1=S, the outcome is reported as “inactive”.
With COc1cc2cnc(-c3ccccc3)c(-c3ccc(C(F)(F)F)cc3)c2cc1OC the outcome was “inactive”.
In the case of CCCCc1cc(=O)oc2cc(O)ccc12, the outcome is reported as “inactive”.
For Cc1n[nH]c(=S)n1/N=C/c1cccc(OCc2ccccc2)c1, the outcome was “inactive”.
In the case of COC(=O)c1cccc(C#CC(NP(=O)(c2ccccc2)c2ccccc2)c2ccccc2)c1 (configuration not stated), the outcome is reported as “inactive”.
With COc1ccc(NC(=O)CN(C)C(=O)c2n[nH]c3ccccc23)cc1 the outcome was “inactive”.
With CCOC(=O)c1cc(-c2cccc([N+](=O)[O-])c2)on1 the outcome was “inactive”.
In the case of O=C(C1CCC1)N1CCN(S(=O)(=O)c2ccc(Br)cc2Cl)CC1, the outcome is reported as “inactive”.
With CCCNC(=O)NC(=O)COc1ccc2oc3ccccc3c2c1 the outcome was “inactive”.
For COc1ccc(N=Cc2ccc(CNS(=O)(=O)c3ccc(Cl)cc3)o2)cc1, the outcome was “inactive”.
In the case of CCOC(=O)c1ccc(NC(=S)Nc2ccc3[nH]c(=O)[nH]c3c2)cc1, the outcome is reported as “inactive”.
In the case of CCCN(C(=O)CCOc1ccc(C(C)(C)C)cc1)c1c(N)n(Cc2ccccc2)c(=O)[nH]c1=O, the outcome is reported as “inactive”.
For O=C(N/N=C/c1cn(-c2ccccc2)nc1-c1cccs1)c1ccc(Cl)cc1, the outcome was “inactive”.
For c1ccc(CCNc2ncnc3c2cnn3-c2ccccc2)cc1, the outcome was “inactive”.
With Nc1nc(-c2cccc(F)c2)cs1 the outcome was “inactive”.
For c1ccc(NNC2=NCCCCC2)cc1, the outcome was “inactive”.
In the case of Cc1ccc(CN2CCN(Cc3ccc(-n4cccn4)cc3C)CC2CCO)cc1 (configuration not stated), the outcome is reported as “inactive”.
In the case of C/C(=N\N(Cc1ccccc1)c1ccccc1)c1ccncc1, the outcome is reported as “inactive”.
For O=C(NCc1ccc2c(c1)OCO2)c1c(O)nc2sccn2c1=O, the outcome was “inactive”.
In the case of O=C(CCN1C(=O)/C(=C/c2ccccc2Cl)SC1=S)N1CCCC1, the outcome is reported as “inactive”.
With CCOC(=O)C1CCN(C(=O)c2ccc3c(c2)NC(=O)/C(=C/c2ccccc2)S3)CC1 the outcome was “inactive”.
In the case of Clc1ccc(-c2ccc(C=Nc3ccc(N4CCOCC4)cc3)o2)c(Cl)c1, the outcome is reported as “inactive”.
In the case of O=C(c1ccccc1)c1c[nH]c(C(=O)NNc2ccccc2)c1, the outcome is reported as “inactive”.
With O=C(C[n+]1ccccc1)NNc1ccccc1 the outcome was “inactive”.
For O=C(CSc1nc(Nc2ccccc2)nc(N2CCOCC2)n1)Nc1cc(Cl)ccc1O, the outcome was “inactive”.
With CCOC(=O)c1cn[nH]c1N the outcome was “inactive”.
With O=C(NNc1ccc([N+](=O)[O-])cc1)c1ccco1 the outcome was “inactive”.
For CC(C)Oc1ccc(NC(=O)Oc2ccccc2)cc1, the outcome was “inactive”.
In the case of COC(=O)C(NC(=O)c1ccc(OC)cc1)(Nc1ncc(S(=O)(=O)c2ccc([N+](=O)[O-])cc2)s1)C(F)(F)F (configuration not stated), the outcome is reported as “inactive”.
With N#C/C(=C1\CCCN1)c1nc(-c2ccccc2)cs1 the outcome was “inactive”.
With COC(=O)c1ccc(N/N=C/c2cc([N+](=O)[O-])cc(OC)c2O)cc1 the outcome was “inactive”.
With O=C(c1ccco1)N1CCN(C(=O)C2CC(c3ccc(Cl)c(Cl)c3)=NO2)CC1 (configuration not stated) the outcome was “inactive”.
With CCCSC1=C(C#N)C(c2ccc(Cl)cc2Cl)CC(=O)N1 (configuration not stated) the outcome was “inactive”.
With COc1ccc(S(=O)(=O)N(C)CC(=O)NCCCn2ccnc2)cc1Cl the outcome was “inactive”.
In the case of CC1CCC/C(=N\NC(=S)Nc2ccccc2)C1 (configuration not stated), the outcome is reported as “inactive”.
With Cc1nn(-c2ccccc2)c(Cl)c1/C=N/NC(=O)c1ccc(CNc2ccccc2)o1 the outcome was “inactive”.
With Cc1cc(/C=C(/C#N)c2cccc(F)c2)c(C)n1-c1cccnc1 the outcome was “inactive”.
For COc1ccc2[nH]c(=O)c(CNc3cccc(C)c3)cc2c1, the outcome was “inactive”.
For CCOC(=O)c1ccc(NC(=O)CSc2ccc(-c3cccnc3)nn2)cc1, the outcome was “inactive”.
With CC1(C)CN(c2ccccc2)N(C(=O)c2ccc(C#N)cc2)C1=O the outcome was “inactive”.
For C(=N\N1CCN(C2c3ccccc3-c3ccccc32)CC1)/c1ccccn1, the outcome was “inactive”.
With CC(=O)c1ccc2c(c1)C1C(Cl)C(Sc3ccccc3[N+](=O)[O-])CC1C(c1ccccc1)N2 (configuration not stated) the outcome was “inactive”.
In the case of Cc1cn(-c2ccc(Br)cc2)[nH]c1=O, the outcome is reported as “inactive”.
With Nc1cnccc1C(=O)O the outcome was “inactive”.
For CC(NC(=O)c1ccccc1Br)C1CC2CCC1C2 (configuration not stated), the outcome was “inactive”.
For O=C(NC1CCCCC1)C1CC(=O)N(c2cccc([N+](=O)[O-])c2)C1 (configuration not stated), the outcome was “inactive”.
In the case of Nn1c(SCc2ccccc2)nc2ccccc21, the outcome is reported as “inactive”.
For COc1ccc(-c2oc3ncnc(NCCCN4CCOCC4)c3c2-c2ccc(OC)cc2)cc1, the outcome was “inactive”.
With O=c1[nH][nH]cc1C=Nc1ccc(Oc2ccccc2)cc1 the outcome was “inactive”.
In the case of COc1ccc(NC(=O)C2C3C=CC(O3)C2C(=O)NCc2cccnc2)cc1 (configuration not stated), the outcome is reported as “inactive”.
With CC1CN(C(=S)SCC(=O)c2ccc([N+](=O)[O-])cc2)CC(C)O1 (configuration not stated) the outcome was “inactive”.
With N#CC(c1cccc(Cl)c1)c1ccc2c(C(F)(F)F)cc(C(F)(F)F)nc2n1 (configuration not stated) the outcome was “inactive”.
In the case of CCc1n[nH]c(=S)n1/N=C/c1ccc(-c2ccc(Br)cc2)o1, the outcome is reported as “inactive”.
In the case of CCCCOC(=O)c1ccc(NC(=S)NC(=O)c2c(Br)c(C)nn2C)cc1, the outcome is reported as “inactive”.
In the case of CCn1c(SCC(=O)N(C)CCC#N)nc2cc(S(=O)(=O)N3CCOCC3)ccc21, the outcome is reported as “inactive”.
With COC(=O)C1=C(C)NC(=O)/C1=C\c1cc(C)n(-c2cccc(C)c2)c1C the outcome was “inactive”.
